FBW7 act – human FBW7 E3 ligase activation, primary screen; Q969H0; AlphaScreen FBW7–phospho-cyclin E peptide binding, activator screen; normalized activity (activation), % at 26.1 µM; actives 0.13% (n = 650,000); AID 1259310; in the data active means normalized activity above about 1.9%;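 further: purified mutant Fbw7 with reduced substrate affinity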
Target sequence (Q969H0 whole entry, looked up): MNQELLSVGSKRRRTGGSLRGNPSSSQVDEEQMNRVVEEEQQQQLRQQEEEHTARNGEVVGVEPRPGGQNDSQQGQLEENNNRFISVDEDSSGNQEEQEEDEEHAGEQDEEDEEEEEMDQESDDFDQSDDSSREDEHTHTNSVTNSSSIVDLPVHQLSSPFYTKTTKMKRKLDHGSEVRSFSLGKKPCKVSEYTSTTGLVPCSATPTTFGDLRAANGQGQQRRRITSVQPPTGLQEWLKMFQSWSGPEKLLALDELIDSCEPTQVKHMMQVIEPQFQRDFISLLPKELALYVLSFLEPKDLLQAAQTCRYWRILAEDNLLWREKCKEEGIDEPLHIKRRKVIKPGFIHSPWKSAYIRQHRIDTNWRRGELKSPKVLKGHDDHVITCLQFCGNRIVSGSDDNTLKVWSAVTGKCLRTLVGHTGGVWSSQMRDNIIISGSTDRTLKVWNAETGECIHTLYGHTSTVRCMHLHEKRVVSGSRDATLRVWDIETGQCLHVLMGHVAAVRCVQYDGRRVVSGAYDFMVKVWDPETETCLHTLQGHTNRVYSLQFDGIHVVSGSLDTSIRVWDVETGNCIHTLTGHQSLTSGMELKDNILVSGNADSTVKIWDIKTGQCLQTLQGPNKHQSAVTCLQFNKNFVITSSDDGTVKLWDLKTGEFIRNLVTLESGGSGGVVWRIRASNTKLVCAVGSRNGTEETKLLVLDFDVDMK
TEAD-YAP inh – TEAD-YAP interaction inhibition | AID 1259422 | actives 1.4% (n = 640,000) | inhibition, % at 9.12 µM | HEK-TIYL cells, TEAD-Gal4/YAP UAS-luciferase luminescence; in the data active means inhibition above about 32%
GPR151 activ – activators of human GPR151; PathHunter beta-arrestin GPR151 cells, luminescence; activation, % at 11.2 µM; actives 1% (n = 650,000); AID 1508602; in the data active means activation above about 4.9%
MITF primary – human MITF inhibition, primary screen. AlphaScreen MITF homodimerization, bead proximity signal. AID 1259374. inhibition, % at 2.6 µM. actives 0.91% (n = 650,000); in the data active means inhibition above about 50%
MITF inh conf – confirmation of human MITF inhibitors; shares compounds with MITF primary; AlphaScreen MITF homodimerization, biotin/His-MITF beads; inhibition, % at 2.6 µM; actives 16% (n = 4,700); AID 1259372;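 active means inhibition above a cutoff derived from the DMSO control wells, cut at about 28% in these data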;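 further: inhibitors lower the bead chemiluminescence by keeping MITF from dimerizing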
AS interf DR – AlphaScreen optical interference, dose response counter-screen; actives 6% (n = 480); IC50, µM; AlphaScreen optical interference counterscreen, cell-free; shares compounds with MITF primary; call rule not given here
AlphaScreen intf2 – counter-screen: compounds optically interfering with AlphaScreen; shares compounds with MITF primary; LysRS AlphaScreen counterscreen, signal interference, triplicate; inhibition, % at 2.6 µM; actives 7.6% (n = 4,700); AID 1259376;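 active means inhibition above a cutoff derived from the DMSO control wells, cut at about 30% in these data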
Of the large screens only hits and unclear results are named; the others gave an inactive call (follow-up assays come after a bar, where shown). Shown are actives, neighbours in structure and some others; about 3.5% of the full set was active somewhere.

O=C1S/C(=C\c2ccco2)C(=O)N1c1ccccc1Cl	MITF primary 78 | MITF inh conf 79 | AS interf DR inactive | AlphaScreen intf2 inactive
O=C(c1ccccc1Br)N1CCN(c2ccccn2)CC1	none
CC1CCN(C2CCN(Cc3ccccc3F)CC2)CC1	MITF primary 63.5 | MITF inh conf inactive | AlphaScreen intf2 inactive
O=C(NC1CC1)c1ccc(-c2nc(NCCO)c3ncn(C4CCCCC4)c3n2)cc1	none
CSc1ccc(CN2CCN(Cc3ccncc3)CC2)cc1	MITF primary 60 | MITF inh conf inactive | AlphaScreen intf2 inactive
COc1ccc2cc3c(N)nn(C(=O)c4ccncc4)c3nc2c1	none
COc1cc(OC)c(OC)cc1CN1CCN(Cc2ccccc2F)CC1	MITF primary 77 | MITF inh conf inactive | AlphaScreen intf2 inactive
Cc1cccc(C)c1OCCCCN1CCNCC1	MITF primary 64 | MITF inh conf inactive | AlphaScreen intf2 inactive
CCN(CC)CCN(C)Cc1cccc2ccccc12	MITF primary 66.2 | MITF inh conf inactive | AlphaScreen intf2 inactive
COc1ccc(/C=C(\NC(=O)c2ccccc2)C(N)=O)cc1	none
COc1ccccc1COCC(O)CNCCCN(C)C (stereo not given)	MITF primary 56 | MITF inh conf inactive | AlphaScreen intf2 inactive
Cn1cnnc1SCC(=O)NC1=NN=C(c2ccccc2)CS1	none
CC(=O)c1ccc(-c2nc(-c3cccc(NS(C)(=O)=O)c3)cnc2N)cc1	none
O=c1c(CN2CCCCC2)coc2ccc(Cl)cc12	none
Cc1cc(C)n(C(=O)/C=C/c2ccco2)n1	MITF primary 77.6 | MITF inh conf 67.0 | AS interf DR inactive | AlphaScreen intf2 inactive
CCCN1CCN(CC(=O)NC(C)c2cccc(Cl)c2)CC1 (stereo not given)	MITF primary 92 | MITF inh conf inactive | AlphaScreen intf2 inactive
COc1ccc(C(=O)N(C)CCc2ccccn2)cc1	MITF primary 71.4 | MITF inh conf inactive | AlphaScreen intf2 inactive
O=C(NC1CC1)c1cncc(-c2ccccc2)c1	none
Cc1[nH][nH]c(=O)c1C(c1ccc([N+](=O)[O-])o1)c1c(C)[nH][nH]c1=O	MITF primary 58.8 | MITF inh conf 27.7 | AS interf DR inactive | AlphaScreen intf2 inactive
NC(=O)CN1C2CCC1CC(NC(=O)Nc1ccccc1)C2 (stereo not given)	none
CCOc1ccc(S(=O)(=O)N(Cc2cccs2)Cc2cccn2C)cc1F	none
CCCCN(CC)C(=O)NCc1noc2ccccc12	none
O=C(O)c1cc(-c2ccco2)nc2ccccc12	MITF primary 55 | MITF inh conf 57 | AS interf DR inactive | AlphaScreen intf2 inactive
Cc1ccc(OCCSc2nc3ccccc3n2CCOc2ccc(C)cc2)cc1	none
CCN(CC)C(=O)CSc1nc2ccccc2c(=O)n1Cc1ccc2c(c1)OCO2	none
COC(=O)c1ccc(CN2CCN(Cc3nc4ccccc4n3Cc3ccccc3)CC2)o1	MITF primary 67 | MITF inh conf inactive | AlphaScreen intf2 inactive
COc1ccccc1CN1C[C@@H]2C[C@@H](c3nc(C(C)C)cs3)N3CCC[C@@]23C1=O	none
COc1cc([N+](=O)[O-])cc(/C=C2\C(=O)NN(c3ccccc3)C2=O)c1O	none
CN(C)c1cccc(Nc2cc(NCc3cccc(C(F)(F)F)c3)ncn2)c1	none
Cc1ncn(-c2ccc(Nc3nccc(-c4c(C)noc4C)n3)cc2)n1	none
Cc1cc(NC(=S)N(Cc2cccs2)C2CCCCC2)ccc1Cl	none
CC(=C/C(=O)O)/C=C/c1ccco1	MITF primary 68.0 | MITF inh conf inactive | AlphaScreen intf2 inactive
O=C(Nc1ccc(F)c(F)c1)C1CC12CCN(C1CCN(Cc3ccccc3)CC1)CC2 (stereo not given)	none
CCOC(=O)c1c(NC(=O)C(C)Sc2nnc(CNC(=O)c3ccco3)n2-c2cc(C)ccc2C)sc2c1CCCCC2 (stereo not given)	none
Cc1ncc(CO)c(/C=N/Nc2cccc(Cl)n2)c1O	none
CCOc1ccc(CC(=O)NC2CC(=O)N(c3cccc(OC)c3)C2)cc1 (stereo not given)	none
CC1=C(C(=O)NC2CCCc3c2cnn3-c2ccc(F)cc2F)OCCO1 (stereo not given)	none
CCOc1cccc(OCCCN2CCN(CC)CC2)c1	MITF primary 74 | MITF inh conf inactive | AlphaScreen intf2 inactive
c1ccc(OCCNc2nc(Nc3cccnc3)nc3c2ncn3-c2ccccc2)cc1	none
CN(C)CC(=O)Nc1cc(N(C)C)nc2ccccc12	MITF primary 62 | MITF inh conf inactive | AlphaScreen intf2 inactive
CC(=C/C(=O)O)/C=C/c1ccoc1	MITF primary 75.0 | MITF inh conf 56.9 | AS interf DR inactive | AlphaScreen intf2 inactive
CC(=O)c1ccc(OCC(O)CN(C)CCC#N)cc1 (stereo not given)	MITF primary 66.2 | MITF inh conf inactive | AlphaScreen intf2 inactive
Cc1cc(C)c(OCCOCCN2CCN(C)CC2)c(Cl)c1	MITF primary 67 | MITF inh conf inactive | AlphaScreen intf2 inactive
CCC(C)(C)c1ccc(OCCN2CCNCC2)c(Cl)c1	MITF primary 61 | MITF inh conf inactive | AlphaScreen intf2 inactive
CCOc1ccc(-n2c(=O)c3sccc3n(CC(=O)N(CC)CC)c2=O)cc1	none
CCN(CC)S(=O)(=O)c1ccc(C(=O)Nc2cccc3c(NC(=O)c4ccc(S(=O)(=O)N(CC)CC)cc4)cccc23)cc1	none
Brc1ccc(CN2CCN(Cc3cccnc3)CC2)cc1	MITF primary 84.3 | MITF inh conf inactive | AlphaScreen intf2 inactive
CCOC(=O)c1c(-c2ccc(C)o2)csc1NC(=O)CN1CCCCC1C (stereo not given)	MITF primary 57 | MITF inh conf inactive | AlphaScreen intf2 39
CCOc1ccc(NCC(=O)Nc2ccc(F)cc2)cc1	MITF primary 68.1 | MITF inh conf inactive | AlphaScreen intf2 inactive
O=C(NC1CC1)c1csc(Nc2cccnc2)n1	none
CCOC1(OCC)N=C(N)C2(C#N)C(c3ccc(OC)c(OC)c3)C12C#N (stereo not given)	none
COC(=O)c1c(NC(=O)c2ccco2)sc(C(=O)Nc2ccc(F)cc2)c1C	none
CCC(C)CC(=O)NCC1CCC2(CCN(C(=O)c3ccncc3)CC2)O1 (stereo not given)	none
O=C(c1cccc(F)c1)N1CCN(Cc2ccccc2C(F)(F)F)CC1	MITF primary 53.1 | MITF inh conf inactive | AlphaScreen intf2 inactive
